Source: PubChem BioAssay (NCI)
About 83,000 compounds went through this panel and 20% of them were active in at least one assay; those are over-represented in the sample as a whole.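 Activity criterion: percent growth below 10, measured after cells in 96-well plates were exposed to a single compound concentration for 48 hours.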 The source made the active and inactive calls.

These compounds were tested on SK-MEL-5 melanoma (assay: NCI-60 one-dose screen, 48 h (100 = growth as untreated, 0 = no growth, -100 = all killed)). Settings: 10 µM.
Procedure: Growth inhibition of the SK-MEL-5 human tumor cell line is measured as a screen for anti-cancer activity. Cells are grown in 96 well plates and exposed to the test compound for 48 hours. Compounds are tested at a single concentration, which is 10^-5 M for most compounds. The reported endpoint is percent growth (GI% or GIPRCNT), where numbers from 0 - 100% represent growth inhibition, and numbers from -100% - 0 represent cell death. For example, a value of 40 represents 60% growth inhibition. A value of 0 means no net growth occurred over the course of the experiment. A value of -40 indicates 40% of cells at the beginning of the experiment died by the end of the experiment. A value of -100 means all cells are dead at the end of the experiment.
NCI-60 Human Tumor Cell Lines Screen was performed using the standard one-dose NCI protocol, which is described in more detail at https://dtp.cancer.gov/discovery_development/nci-60/default.htm.
Compounds with GIPRCNT values below 10 were considered active. Activity score was based on GIPRCNT using the following formula: […]
Score is 0 for GIPRCNT values of 100 or above, 50 for GIPRCNT values of 0, and 100 for GIPRCNT values of -100.

| SMILES | growth |
| --- | --- |
| CCOC(=O)N1C/C(=C/c2ccc(Cl)cc2)C(=O)/C(=C/c2ccc(Cl)cc2)C1 | 88.1% (inactive) |
| COC(=O)c1ccc(=O)oc1 | 103% (inactive) |
| COc1ccc2c(c1)O/C(=C\c1ccc([N+](=O)[O-])o1)C2=O | 13% (inactive) |
| Cc1nc2ccccc2c(N)c1-c1cc(C)c2c(C)nc3ccccc3c2n1 | 62.1% (inactive) |
| O=C(O)CN1C(=O)c2cccc3cccc(c23)C1=O | 106% (inactive) |
| CCN(CC)CCC(=O)Nc1cccc2c1C(=O)c1c(c(O)c3ccccc3c1O)C2=O | 47.6% (inactive) |
| Cc1ncc(-c2ccoc2)c(NC2CCCCCC2)n1 | 99.6% (inactive) |
| Clc1ccc(/C=C2\CCCC3=C2N=C2SC=NN2C3c2ccc(Cl)cc2)cc1 (stereo not given) | 101% (inactive) |
| COc1ccc2c(c1)nc(N)c1c3cccnc3cn21 | -38.1% (active) |
| O=C(Nc1cccc(-n2cc(-c3ccncc3)c(-c3ccc(O)c(Cl)c3)n2)c1)Nc1cccc(C(F)(F)F)c1 | -49% (active) |
| CC(=O)n1c(-c2ccc(Cl)c(Cl)c2)cn(-c2ccc(Cl)cc2)c1=O | 9.15% (active) |
| COc1ccc(Cl)cc1-n1nnc(-c2nc3ccccc3[nH]2)c1N | 95.9% (inactive) |
| O=C(Nc1cccc(-n2cc(-c3ccncc3)c(-c3ccc(O)c(Cl)c3)n2)c1)c1ccc(N2CCOCC2)c(C(F)(F)F)c1 | 40.9% (inactive) |
| CN(C)CC(O)c1ccc2cc(Br)c3ccccc3c2c1 (stereo not given) | 62.3% (inactive) |
| CCCCCCN1C(=O)C2=C(c3ccc(Cl)cc3)Nc3c(c(C)nn3-c3ccccc3)C2c2ccccc21 (stereo not given) | 92.7% (inactive) |
| CCOC(=O)c1ccc(NC(=O)Nc2ncc(Cl)cc2Cl)cc1 | 104% (inactive) |
| FC(F)(F)c1ccc(-c2cnc(Cl)nc2N2CCC3(CC2)OCCO3)cc1 | 93.8% (inactive) |
| O=C(Nc1cccc(-n2cc(-c3ccncc3)c(-c3cc(O)cc(Cl)c3)n2)c1)Nc1ccc(Cl)c(C(F)(F)F)c1 | 23.8% (inactive) |
| N=C1c2nc3n(c2C(=O)c2nc4n(c21)CCCC4)CCCC3 | -98% (active) |
| CC1(C)Cc2c(sc3ncn4nc(-c5ccc(O)cc5)nc4c23)CO1 | 56.7% (inactive) |

| SMILES | growth |
| --- | --- |
| O=C1OCC2=C1C(c1cccc(Cl)c1)c1cc3c(cc1N2CCO)CCC3 (stereo not given) | -8.14% (active) |
| O=C(O)c1ccc(P(=O)(O)O)c([N+](=O)[O-])c1 | 95.3% (inactive) |
| O=C(c1ccc(Cl)cc1Cl)N1CCOCC1 | 96.3% (inactive) |
| CCN(CC)Cc1cc(Nc2ccnc3cc(Cl)ccc23)ccc1OC | 91.6% (inactive) |
| O=C1/C(=C\c2ccccc2)CN(C(=O)c2ccccc2F)C/C1=C\c1ccccc1 | -48.6% (active) |
| O=S(=O)(NCCNc1nccc(-c2c(-c3ccc(F)cc3)nc3sccn23)n1)c1ccc2ccccc2c1 | 69.2% (inactive) |
| CCCCCCCCCCCCCCCCCCOCC(COCCOCC[N+]1(CCCCCC(=O)[O-])CCCC1)Oc1ncccn1 (stereo not given) | 45.3% (inactive) |
| COc1ccc(-c2nsc3c2NC(=O)CC3c2ccc(F)cc2)cc1 (stereo not given) | 20.5% (inactive) |
| COc1cc(Nc2ccnc(NCCCNc3ccnc4cc(Cl)ccc34)n2)cc(OC)c1 | -100% (active) |
| O=C1/C(=C\c2cn(C(=O)c3ccc(Cl)cc3)c3ccccc23)c2ccccc2N1C(=O)c1ccc(Cl)cc1 | 74.9% (inactive) |
| O=C(O)CCCCSc1ncnc2nc[nH]c12 | 101% (inactive) |
| COc1cc(OC)cc(-c2cncn2-c2ccc(-c3nc4cc(OC)cc(OC)c4s3)cc2)c1 | 39.5% (inactive) |
| COc1ccc(-c2nc3sc(C4CC4)nn3c2/C=C2/C(=O)Nc3ccc(OC)cc32)cc1 | 52.8% (inactive) |
| CNc1ccc(CSc2ccc(C)cc2)cc1 | 67.7% (inactive) |
| c1ccc2c(c1)oc1c3cccnc3ccc21 | 96.7% (inactive) |
| CN(C)N=Nc1nn(C(=O)Nc2ccc(Cc3ccccc3)cc2)c2ccccc12 | -37.5% (active) |
| N=C(N)c1ccc(-c2ccc(-c3cccs3)s2)cc1 | 31.4% (inactive) |
| CC1CC(=O)OC(C)C1 (stereo not given) | 100% (inactive) |
| COc1ccc(-c2nc3sc(-c4ccccc4)c(-c4ccccc4)n3c2/C=C/C(=O)c2ccccn2)cc1 | 70.9% (inactive) |
| COc1ccc(CN2CCC(N3CCCC3=O)c3cc(Cl)ccc32)cc1 (stereo not given) | 103% (inactive) |
